From PubChem
TSG101-PTAP inh: blocks PTAP/TSG101 interaction to inhibit HIV-1 budding | Q99816 | Fluorescence polarization, FITC-PTAP peptide / Tsg101 binding | Potency, µM (series often up to 115 µM), without a hit: at the top dose activity change, negative = inhibition, usual class: inhibitors | 340,000 tested, under 10 active; active = well fitted inhibition curve with a large enough effect in the main read-out, with a control signal flat, not every such curve was filed as active; inconclusive = small, poorly fitted or top-dose-only effect, or effect the other way, or a change in a side signal; inactive = no such curve, though single readings can be large or run the other way; also: % of control where 0% means no effect
Target sequence (Q99816 whole entry, looked up): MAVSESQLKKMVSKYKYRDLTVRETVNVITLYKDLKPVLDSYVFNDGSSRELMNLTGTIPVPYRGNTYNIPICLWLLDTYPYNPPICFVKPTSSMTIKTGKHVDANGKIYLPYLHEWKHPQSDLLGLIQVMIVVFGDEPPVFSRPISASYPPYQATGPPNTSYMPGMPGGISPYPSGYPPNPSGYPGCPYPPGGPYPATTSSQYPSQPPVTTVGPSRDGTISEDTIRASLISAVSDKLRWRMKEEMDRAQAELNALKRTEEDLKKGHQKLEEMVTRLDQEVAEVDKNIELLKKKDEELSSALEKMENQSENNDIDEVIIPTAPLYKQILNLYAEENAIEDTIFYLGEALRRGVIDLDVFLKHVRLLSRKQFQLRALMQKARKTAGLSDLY
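Steps: Tsg101 binding domain dispensed (10 uM final), compounds pinned in DMSO, FITC-labeled PTAP-motif peptide added (50 nM final); after 20 min binding at room temperature, polarization measured.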
KB-V1 MDR tox: kills drug-selected multidrug resistant KB-V1 cells; KB-V1 MDR cells viability, CellTiter-Glo, 72 h; Potency, µM (doses to about 46.1 µM), most hits filed as cytotoxic; AID 1347076; 3.4% of 400,000 active; also: % is scaled to controls: 0 for no effect and ±100 for the full control effect; nearly all actives have a fitted effect of over 60% in size
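Luminescent ATP read-out (CellTiter-Glo, 10 min) measures survival of drug-selected KB-V1 MDR cells after 72 h, 37 degrees C compound exposure. Medium: phenol-red-free DMEM, 10% FBS. Values from fitted concentration-response curves.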
MCF10A rerep: DNA re-replication induction in MCF 10a cells; MCF 10A DNA re-replication, Hoechst nuclear intensity, 48 h; AID 624296; Potency, µM (highest dose often 46.1 µM), inactives show top-dose activity, positive = re-replication, actives largely listed as activators; 2.9% of 350,000 active; also: % of control where 0% means no effect; nearly all actives have a fitted effect of over 50% in size
SW480 rerep: induces DNA re-replication in SW480 colon adenocarcinoma cells; SW480 DNA re-replication, Hoechst DNA content imaging, 48 h; Potency, µM (series often up to 46.1 µM), for the others: top-dose re-replication activation, most hits filed as activators; 1.8% of 340,000 active; also: % of control where 0% means no effect; nearly all actives have a fitted effect of over 55% in size
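SW480 cells exposed to compounds for 48 hr at 37 C, 5% CO2, then Hoechst-stained 40 min. Nuclear DNA content imaged by fluorescence scanning (405 nm excitation, 500-530 nm emission); re-replication scored as increased high-intensity nuclei.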
KB-3-1 tox: KB-3-1 parental cell cytotoxicity; KB-3-1 viability, CellTiter-Glo ATP luminescence, 72 h; Potency, µM (doses to about 46.1 µM), usual class: cytotoxic; 1.4% of 400,000 active; also: % is scaled to controls: 0 for no effect and ±100 for the full control effect; nearly all actives have a fitted effect of over 60% in size
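Viability of parental KB-3-1 cells, measured by CellTiter-Glo luminescence, followed a 72 h incubation at 37 °C with pinned compounds in phenol-red-free DMEM containing 10% FBS.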
PINK1 modulator: changes PINK1 expression. 0.2% of 410,000 active. PINK1 immunofluorescence, high-content cytometry, 24 h. Potency, µM (titrated, usually from 76.6 µM), without a hit: at the highest dose activation (PINK1 increase), hits mostly activators; active = well fitted activation curve with a large enough effect; inconclusive = small, poorly fitted or top-dose-only effect; cell line not stated here; also: % of control where 0% means no effect; nearly all actives have a fitted effect of over 65% in size
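Stable cell line, 250 cells/well, 12 h attachment; compounds pinned at 5 concentrations, 24 h; CCCP control. Fixed with nuclear dye, primary antibodies 12 h at 10 degrees C, secondary plus cell stain; laser-scanning cytometer read.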
Active calls of the source: *; i = inactive; ? = inconclusive; nt = no result given; ! = not active in a repeat; [ ] = remark or other dose. A selection: hits, their analogues and other compounds. The true share with any hit is near 6.8%. Unless noted, calls follow the shape of the dose curve; as a rule, active = well fitted curve in the direction sought with a large enough effect; inconclusive = small, poorly fitted or top-dose-only effect, or another doubt; inactive = no such curve, though single readings can be large; an effect the other way counts as inactive or inconclusive. Potency is read from the fitted curve at half-maximal effect.

SMILES | TSG101-PTAP inh | KB-V1 MDR tox | MCF10A rerep | SW480 rerep | KB-3-1 tox | PINK1 modulator
O=C(Nc1ccc(C(F)(F)F)cc1)c1cccnc1N1CCOCC1 | 1% | 16µM* | 32% | 6% | i | 3%[38.3 µM]
O=C(NC(c1ccc(Cl)cc1)c1cc(Cl)c2cccnc2c1O)c1cccnc1 (stereo not given) | -3% | ? | 15µM* | 2.6µM* | ? | 1%
COc1cc(/C=C(\C#N)c2nc3ccccc3[nH]2)cc(Br)c1OCc1ccc(F)cc1 | -6% | i | 8.2µM* | ? | i | 10%
CNC(=O)C1CCC(Cn2c(=O)c3sccc3n(CC(=O)NCc3ccccc3)c2=O)CC1 (stereo not given) | nt | i | nt | nt | i | 2%
COc1ccccc1CNC(=O)Cn1c(=O)nc(-c2ccccc2F)c2cc(Cl)ccc21 | nt | nt | nt | nt | nt | 0%
O=C(CCSCCC(=O)NN=Cc1ccccc1O)NN=Cc1ccccc1O | -6% | nt | 16µM* | -5% | nt | 5%
O=C(Nc1ccccc1)NC1(C(=O)NCc2ccc3c(c2)OCO3)CCCCC1 | -3% | i | -181%[0.0737 µM] | 0% | i | -2%
CC(C)(C)C(=O)OCc1cc(=O)n2nc(C3CC3)sc2n1 | nt | i | nt | nt | i | 0%
CCN(CC)C(=O)CSc1nnc(-c2ccccc2)c(-c2ccccc2)n1 | -6% | 3.3µM* | ? | -7% | i | 6%
COC(=O)C1=CN(c2ccc(OC)cc2)C=C(C(=O)OC)C1c1ccc(C)c([N+](=O)[O-])c1 | 0% | 3.3µM* | 0% | 4% | ? | 4%
O=C(N[C@H]1CCC(=O)N([C@H](CSc2ccccc2)Cc2ccccc2)CC1)OCc1ccccc1 | 2% | 18µM*! | ? | -6% | ? | 0%
Cc1ccc(Sc2c(C=O)c3ccccc3n2C)cc1 | -5% | ? | ? | 15µM* | 23µM* | 3%
COc1ccccc1NC(=O)CSc1nncn1-c1ccccc1 | -3% | i | 4% | 2% | i | 2%
Cc1c(/C=C(\C#N)C(=O)Nc2cccc(Cl)c2)c2ccccc2n1Cc1ccccc1 | nt | ? | nt | nt | ? | 1%
Cc1ccccc1NC(=O)c1oc2c(c1C)-c1nn(Cc3cccc(Cl)c3)cc1CC2 | nt | nt | nt | nt | nt | 3%
Oc1c(C(c2ccccc2)N2CCOCC2)ccc2ccccc12 (stereo not given) | 0% | i | 16µM* | ? | ? | 0%
C/C(=N\Nc1nc(N2CCCCC2)nc(N2CCOCC2)n1)c1ccccc1O | -3% | 16µM* | ? | 12µM* | ? | 0%
C=CCn1c(COc2ccc(F)cc2)nnc1SCC(=O)NC(=O)NCc1ccco1 | -5% | i | -14% | -12% | i | nt
Cc1ccc2nc(-c3ccccc3)cn2c1 | -4% | 10µM* | -4% | -17% | 12µM* | 0%
O=[N+]([O-])c1cccc(S(=O)(=O)Nc2ccc(Cc3ccncc3)cc2)c1 | -1% | 16µM* | 17% | -27% | i | 0%
C(=NN=C1c2ccccc2-c2ccccc21)c1c[nH]c2ccccc12 | -10% | 23µM* | ? | 9% | ? | -6%
CC1CCCN(c2nc3c(c(=O)n(C)c(=O)n3C)n2CCSc2nc3ccccc3s2)C1 (stereo not given) | -4% | 10µM* | ? | -16% | ? | 1%
C/C(=N\NC(=O)c1ccc(Cl)c(S(=O)(=O)Nc2ccccc2Cl)c1)c1ccncc1 | -4% | 23µM* | 1% | 1% | i | 2%
COc1cc(OC)c(C2CC(=O)Nc3ccc4ccccc4c32)cc1OC (stereo not given) | nt | i | nt | nt | i | 2%
CCOc1ccccc1NC(=O)C1CCCN1C(=O)c1cccs1 (stereo not given) | 2% | i | -6% | 7% | i | 1%
SMILES | TSG101-PTAP inh | KB-V1 MDR tox | MCF10A rerep | SW480 rerep | KB-3-1 tox | PINK1 modulator
CCCCn1c2c(c(=N)c3ccccc31)CCC2 | -1% | i | 23% | -11% | ? | -2%
CCCCN(C)CCCNC(=O)C1CCC(CNS(=O)(=O)c2c(C)cc(C)cc2C)CC1 (stereo not given) | -1% | i | 1% | -11% | i | 0%
Cc1ccc(S(=O)(=O)N(C)Cc2ccc(C(=O)NN=C3C4CC5CC(C4)CC3C5)cc2)cc1 | 0% | i | 1% | -3% | i | 4%
Cc1cc(C)cc(NC2=NC3(CCCCC3)N=C(N)N2)c1 | 0% | i | 21µM* | ? | ? | 11%
O=C(Nc1ccc2oc(-c3ccc4ccccc4c3)nc2c1)c1ccc(Cl)c(Cl)c1 | nt | nt | nt | nt | nt | 3%
Cc1ccccc1-c1nnc(NC(=O)Nc2ccc3ccccc3c2)s1 | nt | i | nt | nt | ? | nt
CCc1nc(SCc2ccc(OC)cc2)n[nH]1 | -3% | i | -4% | 3% | i | 0%
COc1cc(OC)c(/C=C/c2nccc3ccccc23)c(OC)c1 | nt | i | nt | nt | ? | ?
O=C(CSc1nnc(-c2c[nH]c3ccccc23)n1CC1CCCO1)Nc1ccc2c(c1)OCCO2 (stereo not given) | -5% | i | 29µM* | 0% | i | 0%
O=C(Cn1c(=O)n2nc(-c3cccc(F)c3)nc2c2ccccc21)N1CCN(c2ccccc2F)CC1 | nt | i | nt | nt | i | 2%
CC(=O)NCCC(=O)Nc1nc(-c2cccs2)c(-c2cccs2)s1 | 1% | i | 3% | -3% | i | 2%
CN(Cc1ccccc1)C(=O)C1CCC(CNS(=O)(=O)c2cccc3cccnc23)CC1 (stereo not given) | -5% | 9.2µM* | 24% | ? | i | -1%
CC(=O)c1c(N2CCN(c3ccc(F)cc3)CC2)nc(=S)n(Cc2ccccc2)c1C | -3% | ? | ? | ? | 23µM* | 22%
COC(=O)c1ccc(CSc2c(C(C)C)cnc3c2c(=O)n(C)c(=O)n3C)cc1 | nt | nt | nt | nt | nt | 3%
O=C(CCl)c1cc2c3c(c1)CC(=O)N3CCC2 | -3% | i | ? | 16µM* | i | -1%
O=C(CN1CCN(c2ncccn2)CC1)Nc1ccccc1-n1cccc1 | 0% | 12µM* | -12% | -1% | i | nt
COc1ccc2c(c1)c(=O)c(C(=O)c1ccccc1)cn2Cc1ccccc1 | -3% | i | ? | 16µM* | i | 7%
Cc1onc(-c2c(F)cccc2Cl)c1C(=O)Nc1cc(S(=O)(=O)N2CCCCC2)ccc1O | -2% | 23µM* | ? | 9% | ? | 16µM*
O=C(O)c1ccccc1C(=O)Nc1cc(-c2ccccc2)[nH]n1 | -5% | i | 1% | -1% | i | 1%
CCn1c(=O)c2cc(C(=O)N(C)c3cc(C)ccc3OC)sc2c2ccccc21 | -1% | 23µM* | ? | ? | i | 13%
